# Reference: PubChem BioAssay (EPA / NIEHS)
# Results filed as inconclusive are left out. Some structures have more than one record in an assay (separate samples or runs), and their calls can disagree. The source made the active and inactive calls. The calls were made as follows: active = hit-call score of the fitted dose curve at least 0.9, where 1 is the maximum; inconclusive = response in the unintended direction; inactive = score below 0.9.
# What was measured:
# [1] = biological target: rat Somatostatin Receptor (SST), Sstr1 (gene 25033) (UniProt P28646); assay: NVS_GPCR_rSST: NovaScreen (NVS) G Protein-Coupled Receptor Assay for rat Somatostatin Receptor (SST) (AID 2283314)
# Summary of the method: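 Single-concentration duplicate screen (25 uM), then concentration-response up to 50 uM for chemicals passing a threshold such as 30% inhibition. Membranes came from rat forebrain. Binding was measured 1 h post-dose by filter radiodetection and scintillation, relative to DMSO.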
# [2] = biological target: rat Gamma-Aminobutyric Acid Type B Receptor (GABBR), Gabbr1 (gene 81657) (UniProt Q9Z0U4); assay: NVS_GPCR_rGABBR: NovaScreen (NVS) G Protein-Coupled Receptor Assay for rat Gamma-Aminobutyric Acid Type B Receptor (GABBR) (AID 2283301)
# Summary of the method: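 Rat cortical membrane preparation, competitive radioligand binding for 1 h with filtration and scintillation readout. Actives from duplicate single-point 25 uM screening proceeded to concentration series with 50 uM top concentration.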
# [3] = biological target: rat Neurokinin-1 Receptor (NK1), Tacr1 (gene 24807) (UniProt P14600); assay: NVS_GPCR_rNK1: NovaScreen (NVS) G Protein-Coupled Receptor Assay for rat Neurokinin-1 Receptor (NK1) (AID 2283309)
# Procedure: (§1) NVS_GPCR_rNK1 is a biochemical, single-readout assay that uses extracted gene-proteins from Rat submaxillary gland membranes in a tissue-based cell-free assay. Measurements were taken 1 hour after chemical dosing in a 48-well plate.NVS_GPCR_rNK1 is one of one assay component(s) measured or calculated from the NVS_GPCR_rNK1 assay. It is designed to make measurements of radioligand binding, a form of binding reporter, as detected with scintillation counting signals by Filter-based radiodetection technology.Data from the assay component NVS_GPCR_rNK1 was analyzed into 1 assay endpoint. This assay endpoint, NVS_GPCR_rNK1, was analyzed in the positive analysis fitting direction relative to DMSO as the negative control and baseline of activity. Using a type of binding reporter, loss-of-signal activity can be used to understand changes in the binding as they relate to the gene Tacr1. Furthermore, this assay endpoint can be referred to as a primary readout, because the performed assay has only produced 1 assay endpoint. To generalize the intended target to other relatable targets, this assay endpoint is annotated to the gpcr intended target family, where the subfamily is rhodopsin-like receptor.
# Binding assays used specific radioligands (tritiated, iodinated) with non-radioactive competitive displacement ligands in agonist or antagonist protocols (as indicated) and various reference compounds and inhibitors to titrate specific binding to receptors and transporters. Most enzyme assays (CYPs, kinases, phosphatases, proteases, HDACs) used recombinant protein and specific substrates (fluorescence mostly, some colorimetric and radioactive) and inhibitors, followed by a biochemical separation of substrate and product. All assays for the biochemical HTS were initially run in duplicate at a single concentration (10 uM for CYP450 assays and 25 uM for all others). […] Each assay was run with positive and negative controls, and concurrent controls on every plate. The follow-up (secondary) screen tested active chemical-pairs in concentration series, as well as a few additional assays not tested in the primary screen, some selected negative inactives, and several cases re-run in the concentration series for confirmatory purposes.
# [4] = biological target: rat Neurotensin Receptor (NTS), Ntsr1 (gene 366274) (UniProt P20789); assay: NVS_GPCR_rNTS: NovaScreen (NVS) G Protein-Coupled Receptor Assay for rat Neurotensin Receptor (NTS) (AID 2283308)
# Procedure: as §1, with “NVS_GPCR_rNTS” for “NVS_GPCR_rNK1”, “forebrain” for “submaxillary gland”, “plate.NVS_GPCR_rNTS” for “plate.NVS_GPCR_rNK1”, “NVS_GPCR_rNTS,” for “NVS_GPCR_rNK1,”, “Using a type of binding reporter, loss-of-signal activity can be used to understand changes in the binding as they relate to the gene Tacr1.” left out, “To generalize the intended target to other relatable targets, this assay endpoint is annotated to the gpcr intended target family, where the subfamily is rhodopsin-like receptor.” left out
# Binding assays used specific radioligands (tritiated, iodinated) with non-radioactive competitive displacement ligands in agonist or antagonist protocols (as indicated) and various reference compounds and inhibitors to titrate specific binding to receptors and transporters. Most enzyme assays (CYPs, kinases, phosphatases, proteases, HDACs) used recombinant protein and specific substrates (fluorescence mostly, some colorimetric and radioactive) and inhibitors, followed by a biochemical separation of substrate and product. […]
# [5] = biological target: rat Opioid Receptor, Non-selective Sodium (Na+) Binding, Oprm1 (gene 25601) (UniProt P33535); assay: NVS_GPCR_rOpiate_NonSelectiveNa: NovaScreen (NVS) G Protein-Coupled Receptor Assay for rat Opioid Receptor, Non-selective Sodium (Na+) Binding (AID 2283311)
# Summary of the method: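 Filtration radioligand binding on rat forebrain membrane preparations, read 1.5 h after dosing. Single-concentration 25 µM primary screen in duplicate, followed by singleton concentration series to 50 µM max for actives; DMSO baseline.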
# [6] = biological target: human Neonicotinoid receptor (NNR), CHRNA2 (gene 1135) (UniProt Q15822); assay: NVS_LGIC_hNNR_NBungSens: NovaScreen (NVS) Ligand-Gated Ion Channel Assay for human Neonicotinoid receptor (NNR) (AID 2283313)
# Summary of the method: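 Compounds first screened in duplicate at 25 uM, then actives re-tested in single-replicate dose series up to 50 uM. Binding measured as displacement of specific radioligand from neuroblastoma membrane receptors after 2 h, scintillation read on filters.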
# [7] = biological target: rat Corticotropin Releasing Factor Receptor (CRF), Crhr1 (gene 58959) (UniProt P35353); assay: NVS_GPCR_rCRF: NovaScreen (NVS) G Protein-Coupled Receptor Assay for rat Corticotropin Releasing Factor Receptor (CRF) (AID 2283300)
# Summary of the method: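 Single-concentration (25 uM, duplicate) radioligand binding on rat cortical membrane preparations, counted by scintillation after 2 h. Activity scored as signal loss relative to DMSO negative control.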
# [8] = biological target: Metabotropic glutamate receptor 1 (Rattus norvegicus) (UniProt P23385); assay: NVS_GPCR_rmMGluR1: NovaScreen (NVS) G Protein-Coupled Receptor Assay for rat Glutamate Metabotropic Receptor 1 (MGluR1) (AID 2283305)
# Summary of the method: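 Binding to native receptor from rat cerebellum extract, measured as displacement of a radioligand (scintillation counting, filter separation) after 1 hour. Compounds tested at 25 uM in duplicate, then titrated to a 50 uM maximum.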
# Adra2b (gene 24174) = Adra2b (gene 24174) (UniProt P19328); assay: NVS_GPCR_rmAdra2B: NovaScreen (NVS) G Protein-Coupled Receptor Assay for hybird cells Adrenergic, Alpha 2B Receptor (Adra2B) (AID 2283306)
# Procedure: as §1, with “NVS_GPCR_rmAdra2B” for “NVS_GPCR_rNK1”, “neuroglioma/blastoma hybrid cells” for “Rat submaxillary gland membranes”, “plate.NVS_GPCR_rmAdra2B” for “plate.NVS_GPCR_rNK1”, “NVS_GPCR_rmAdra2B,” for “NVS_GPCR_rNK1,”, “Adra2b.” for “Tacr1.”, “receptor. […]” for “receptor.”
# [9] = biological target: rat Histamine Receptor (H3), Hrh3 (gene 85268) (UniProt Q9QYN8); assay: NVS_GPCR_rH3: NovaScreen (NVS) G Protein-Coupled Receptor Assay for rat Histamine Receptor (H3) (AID 2283303)
# Summary of the method: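 Filter-binding radioligand competition on rat forebrain membranes, 1 h incubation; compounds screened at 25 µM in duplicate and followed in concentration series to 50 µM, loss of bound signal vs DMSO.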
# Sequence of rat Somatostatin Receptor (SST), Sstr1 (gene 25033) (P28646 whole entry, looked up): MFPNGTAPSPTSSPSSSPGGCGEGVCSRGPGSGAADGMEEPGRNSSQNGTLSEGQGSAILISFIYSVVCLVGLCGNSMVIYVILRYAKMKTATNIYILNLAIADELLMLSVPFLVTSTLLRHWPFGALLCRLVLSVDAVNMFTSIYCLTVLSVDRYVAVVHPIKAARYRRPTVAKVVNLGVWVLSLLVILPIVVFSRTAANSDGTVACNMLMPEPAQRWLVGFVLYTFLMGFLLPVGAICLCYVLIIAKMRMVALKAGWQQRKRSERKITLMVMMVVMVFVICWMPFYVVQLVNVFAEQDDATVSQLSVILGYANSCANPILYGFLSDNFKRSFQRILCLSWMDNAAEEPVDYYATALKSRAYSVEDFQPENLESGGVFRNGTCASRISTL
# Sequence of Metabotropic glutamate receptor 1 (Rattus norvegicus) (P23385 whole entry, looked up): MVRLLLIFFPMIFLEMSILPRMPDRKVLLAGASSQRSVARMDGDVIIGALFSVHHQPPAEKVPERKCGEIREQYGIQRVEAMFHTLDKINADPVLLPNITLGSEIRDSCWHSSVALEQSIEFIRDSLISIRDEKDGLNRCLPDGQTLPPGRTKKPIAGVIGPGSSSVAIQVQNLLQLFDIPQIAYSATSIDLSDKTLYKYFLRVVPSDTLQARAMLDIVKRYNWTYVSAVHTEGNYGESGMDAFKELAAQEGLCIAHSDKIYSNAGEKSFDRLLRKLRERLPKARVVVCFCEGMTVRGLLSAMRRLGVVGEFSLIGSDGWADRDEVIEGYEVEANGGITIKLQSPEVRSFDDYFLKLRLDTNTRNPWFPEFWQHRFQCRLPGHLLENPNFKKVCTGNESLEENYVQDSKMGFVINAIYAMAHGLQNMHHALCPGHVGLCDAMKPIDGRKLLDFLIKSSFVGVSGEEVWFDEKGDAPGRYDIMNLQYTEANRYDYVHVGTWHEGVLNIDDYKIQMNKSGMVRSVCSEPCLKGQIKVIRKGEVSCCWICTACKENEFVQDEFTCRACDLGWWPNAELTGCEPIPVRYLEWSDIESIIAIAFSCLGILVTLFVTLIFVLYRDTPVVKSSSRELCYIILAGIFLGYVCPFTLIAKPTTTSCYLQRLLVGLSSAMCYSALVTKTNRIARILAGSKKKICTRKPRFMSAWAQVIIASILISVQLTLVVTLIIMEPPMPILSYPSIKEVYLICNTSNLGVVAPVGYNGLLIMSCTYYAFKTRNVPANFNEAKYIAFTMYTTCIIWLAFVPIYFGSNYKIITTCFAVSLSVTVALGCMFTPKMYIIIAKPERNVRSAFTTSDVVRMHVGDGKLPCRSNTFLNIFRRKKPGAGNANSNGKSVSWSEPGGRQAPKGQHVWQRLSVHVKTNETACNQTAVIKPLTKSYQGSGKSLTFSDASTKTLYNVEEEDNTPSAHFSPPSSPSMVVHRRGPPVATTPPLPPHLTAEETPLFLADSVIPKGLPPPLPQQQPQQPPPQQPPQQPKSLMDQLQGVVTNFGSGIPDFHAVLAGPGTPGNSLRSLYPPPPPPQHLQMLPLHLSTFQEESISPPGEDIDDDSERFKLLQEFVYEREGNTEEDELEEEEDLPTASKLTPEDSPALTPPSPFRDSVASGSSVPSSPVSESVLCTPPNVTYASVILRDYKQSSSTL
# Sequence of rat Neurokinin-1 Receptor (NK1), Tacr1 (gene 24807) (P14600 whole entry, looked up): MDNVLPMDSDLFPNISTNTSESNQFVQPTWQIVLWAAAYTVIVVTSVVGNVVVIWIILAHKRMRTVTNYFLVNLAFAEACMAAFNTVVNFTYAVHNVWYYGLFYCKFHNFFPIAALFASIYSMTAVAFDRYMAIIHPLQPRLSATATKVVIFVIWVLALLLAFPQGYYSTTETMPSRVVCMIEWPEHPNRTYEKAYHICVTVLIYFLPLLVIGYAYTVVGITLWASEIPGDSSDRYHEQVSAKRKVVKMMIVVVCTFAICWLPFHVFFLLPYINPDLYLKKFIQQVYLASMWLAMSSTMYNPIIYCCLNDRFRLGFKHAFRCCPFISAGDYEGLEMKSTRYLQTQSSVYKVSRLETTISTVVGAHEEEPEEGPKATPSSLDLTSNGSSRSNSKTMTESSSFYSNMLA
# Sequence of rat Corticotropin Releasing Factor Receptor (CRF), Crhr1 (gene 58959) (P35353 whole entry, looked up): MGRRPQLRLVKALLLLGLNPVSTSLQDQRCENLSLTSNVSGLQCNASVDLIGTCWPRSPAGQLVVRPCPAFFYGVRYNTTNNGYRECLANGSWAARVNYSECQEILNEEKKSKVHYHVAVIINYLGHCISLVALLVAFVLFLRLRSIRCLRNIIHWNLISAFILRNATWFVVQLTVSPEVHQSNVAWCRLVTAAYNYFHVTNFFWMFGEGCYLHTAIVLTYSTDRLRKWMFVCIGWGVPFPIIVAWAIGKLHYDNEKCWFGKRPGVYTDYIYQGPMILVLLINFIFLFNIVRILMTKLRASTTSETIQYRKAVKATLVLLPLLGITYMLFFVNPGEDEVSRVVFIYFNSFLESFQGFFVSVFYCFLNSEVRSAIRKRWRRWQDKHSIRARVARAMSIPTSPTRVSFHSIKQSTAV
# Sequence of Adra2b (gene 24174) (P19328 whole entry, looked up): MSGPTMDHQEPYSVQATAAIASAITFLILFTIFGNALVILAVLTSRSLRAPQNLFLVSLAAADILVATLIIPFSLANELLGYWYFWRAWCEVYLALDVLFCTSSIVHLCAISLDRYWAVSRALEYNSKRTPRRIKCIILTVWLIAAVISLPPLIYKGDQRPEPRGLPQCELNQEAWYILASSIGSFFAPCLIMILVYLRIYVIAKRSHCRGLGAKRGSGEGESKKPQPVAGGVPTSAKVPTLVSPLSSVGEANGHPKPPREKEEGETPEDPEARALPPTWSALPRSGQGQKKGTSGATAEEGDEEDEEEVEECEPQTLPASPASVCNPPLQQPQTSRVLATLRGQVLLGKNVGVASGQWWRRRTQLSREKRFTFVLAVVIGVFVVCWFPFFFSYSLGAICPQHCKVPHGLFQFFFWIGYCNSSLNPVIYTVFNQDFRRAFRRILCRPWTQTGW
# Sequence of human Neonicotinoid receptor (NNR), CHRNA2 (gene 1135) (Q15822 whole entry, looked up): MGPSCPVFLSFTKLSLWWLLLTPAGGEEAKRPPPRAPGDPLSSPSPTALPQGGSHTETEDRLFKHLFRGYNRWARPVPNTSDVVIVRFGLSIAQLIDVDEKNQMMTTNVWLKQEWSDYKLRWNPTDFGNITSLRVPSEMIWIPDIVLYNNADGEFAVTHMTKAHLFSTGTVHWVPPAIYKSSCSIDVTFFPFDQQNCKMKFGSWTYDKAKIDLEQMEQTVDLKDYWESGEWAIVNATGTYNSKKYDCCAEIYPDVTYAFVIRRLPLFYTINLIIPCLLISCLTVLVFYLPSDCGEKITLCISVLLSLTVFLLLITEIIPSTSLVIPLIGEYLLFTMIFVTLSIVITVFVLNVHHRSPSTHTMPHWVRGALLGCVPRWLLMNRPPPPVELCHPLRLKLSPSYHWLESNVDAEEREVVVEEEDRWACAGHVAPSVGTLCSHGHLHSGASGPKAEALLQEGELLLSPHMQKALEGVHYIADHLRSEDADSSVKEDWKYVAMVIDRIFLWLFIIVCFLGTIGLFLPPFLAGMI
# Sequence of rat Opioid Receptor, Non-selective Sodium (Na+) Binding, Oprm1 (gene 25601) (P33535 whole entry, looked up): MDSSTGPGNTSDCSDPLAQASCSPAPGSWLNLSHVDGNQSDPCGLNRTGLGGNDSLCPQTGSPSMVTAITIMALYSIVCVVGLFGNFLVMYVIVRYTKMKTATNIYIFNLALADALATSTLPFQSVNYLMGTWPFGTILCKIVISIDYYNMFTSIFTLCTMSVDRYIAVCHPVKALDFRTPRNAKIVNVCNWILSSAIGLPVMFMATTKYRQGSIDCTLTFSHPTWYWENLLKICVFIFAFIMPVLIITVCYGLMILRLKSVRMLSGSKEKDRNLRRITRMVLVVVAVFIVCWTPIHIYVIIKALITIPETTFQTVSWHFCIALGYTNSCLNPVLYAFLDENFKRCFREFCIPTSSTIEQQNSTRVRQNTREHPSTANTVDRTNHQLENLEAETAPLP
# Sequence of rat Neurotensin Receptor (NTS), Ntsr1 (gene 366274) (P20789 whole entry, looked up): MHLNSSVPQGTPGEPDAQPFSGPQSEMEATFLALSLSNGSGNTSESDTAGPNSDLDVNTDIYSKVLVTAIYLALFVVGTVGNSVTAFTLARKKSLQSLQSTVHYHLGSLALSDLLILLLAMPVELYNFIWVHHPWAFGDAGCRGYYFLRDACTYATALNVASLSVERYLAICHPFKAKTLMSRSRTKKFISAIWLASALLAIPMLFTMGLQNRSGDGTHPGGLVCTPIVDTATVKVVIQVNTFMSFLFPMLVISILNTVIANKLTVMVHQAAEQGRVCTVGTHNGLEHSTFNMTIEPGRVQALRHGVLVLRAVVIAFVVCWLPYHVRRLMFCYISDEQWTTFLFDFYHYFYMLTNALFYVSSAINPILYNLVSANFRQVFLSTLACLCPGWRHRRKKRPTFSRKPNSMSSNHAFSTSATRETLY
# Sequence of rat Histamine Receptor (H3), Hrh3 (gene 85268) (Q9QYN8 whole entry, looked up): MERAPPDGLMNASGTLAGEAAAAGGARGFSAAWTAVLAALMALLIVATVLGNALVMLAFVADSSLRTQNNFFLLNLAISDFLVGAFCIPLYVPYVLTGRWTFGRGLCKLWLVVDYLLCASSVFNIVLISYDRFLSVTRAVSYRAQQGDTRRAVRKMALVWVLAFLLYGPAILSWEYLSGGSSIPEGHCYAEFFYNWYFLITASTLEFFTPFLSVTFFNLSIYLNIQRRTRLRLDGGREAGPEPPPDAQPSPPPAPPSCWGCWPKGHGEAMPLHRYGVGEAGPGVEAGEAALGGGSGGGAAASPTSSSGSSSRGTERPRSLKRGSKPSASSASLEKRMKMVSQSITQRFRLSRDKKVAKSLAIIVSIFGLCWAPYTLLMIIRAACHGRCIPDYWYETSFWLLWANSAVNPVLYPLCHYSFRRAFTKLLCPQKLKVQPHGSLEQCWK
smiles,measurement,setting,value
O=S(=O)(O)C(F)(F)C(F)(F)C(F)(F)C(F)(F)C(F)(F)C(F)(F)C(F)(F)C(F)(F)F,outcome,[1],inactive
Oc1ccc(Cl)cc1Cc1ccccc1,outcome,[2],inactive
same,outcome,[3],inactive
same,AC50,[1],25.2 µM (active)
CNC(=O)/C=C(\C)OP(=O)(OC)OC,outcome,[4],inactive
Oc1cc(Cl)ccc1Oc1ccc(Cl)cc1Cl,AC50,[1],18.7 µM (active)
CCOCN(C(=O)CCl)c1c(C)cccc1CC,outcome,[5],inactive
CCC(C)(C)C(=O)OC1=C(c2ccc(Cl)cc2Cl)C(=O)OC12CCCCC2,outcome,[6],inactive
O=[N+]([O-])c1c(Cl)c(Cl)c(Cl)c(Cl)c1Cl,outcome,[7],inactive
O=[N+]([O-])/N=C1\NCCN1Cc1ccc(Cl)nc1,AC50,[6],8.29 µM (active)
CC[C@H](C)[C@H]1O[C@]2(C=C[C@@H]1C)C[C@@H]1C[C@@H](C/C=C(\C)[C@@H](O[C@H]3C[C@H](OC)[C@@H](O[C@H]4C[C@H](OC)[C@@H](O)[C@H](C)O4)[C@H](C)O3)[C@@H](C)/C=C/C=C3\CO[C@@H]4[C@H](O)C(C)=C[C@@H](C(=O)O1)[C@]34O)O2 (tested in a mixture with another compound),AC50,[8],9.49 µM (active)
same,outcome,[1],inactive
CCCN(CCOc1c(Cl)cc(Cl)cc1Cl)C(=O)n1ccnc1,AC50,Adra2b (gene 24174),3.65 µM (active)
same,outcome,[3],inactive
CC(C)N(C(=O)COc1nnc(C(F)(F)F)s1)c1ccc(F)cc1,outcome,[8],inactive
N#Cc1c(Cl)c(Cl)c(Cl)c(C#N)c1Cl,outcome,[8],inactive
CC(C)(C)C(O)C(Oc1ccc(Cl)cc1)n1cncn1 (stereo not drawn),AC50,[3],38.2 µM (active)
same,outcome,[3],inactive
O=C(Nc1ccccc1)Nc1cnns1,outcome,[7],inactive
same,outcome,[9],inactive
same,outcome,Adra2b (gene 24174),inactive
same,outcome,[3],inactive
same,outcome,[5],inactive
